Bioassay records from PubChem BioAssay.
GLP-1R inv ag = qHTS of GLP-1 Receptor Inverse Agonists (Inhibition Mode); actives 1.6% (n = 410,000); Glucagon-like peptide 1 receptor (Homo sapiens), P43220; AID 624417, 2012; Potency, µM (titrated, usually from 38.3 µM), inactives show top-dose activity change, negative = inhibition, actives largely listed as inhibitors; HEK293 GLP-1R CRE-luciferase, luminescence, 24 h; GLP-1R form is constitutively active; further: on the % scale 0 is the no-effect control and ±100 the full control effect; nearly all actives have a fitted effect of over 55% in size
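Cells are plated, allowed 12 hours at 37 deg C, then treated with compounds for 24 hr before luciferase detection reagent is added and luminescence is read after 12 min at room temperature. The HEK293 line carries constitutively active GLP-1R with a cAMP-responsive reporter.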
KAT2A inh = qHTS Assay for Inhibitors of GCN5L2 | GCN5L2 HAT assay, ThioGlo1 CoA-SH fluorescence | Potency, µM (doses to about 58.9 µM), inactives show top-dose activity change, negative = inhibition, most hits filed as inhibitors | actives 0.21% (n = 390,000); further: on the % scale 0 is the no-effect control and ±100 the full control effect
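qHTS, 1536-well. 20nM enzyme, pH 7.5 HEPES/EDTA/Tween-20 buffer; 15 min compound preinc., RT. Start: 75uM H3(1-25), 70uM AcCoA, 50uM ThioGlo1. Read Ex340/Em540 at t=0 (autofluorescence flag) and t=20 min.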
PTHR1 agonist = qHTS for PTHR1 Agonists: Primary Screen. HEK293 GP2 PTHR1 cells, GloSensor cAMP luminescence, 1 h. Potency, µM (series often up to 115 µM), inactives show at the top dose activation, actives largely listed as activators. actives 0.075% (n = 410,000); further: nearly all actives have a fitted effect of over 55% in size
Target sequence (Q03431 whole entry, looked up): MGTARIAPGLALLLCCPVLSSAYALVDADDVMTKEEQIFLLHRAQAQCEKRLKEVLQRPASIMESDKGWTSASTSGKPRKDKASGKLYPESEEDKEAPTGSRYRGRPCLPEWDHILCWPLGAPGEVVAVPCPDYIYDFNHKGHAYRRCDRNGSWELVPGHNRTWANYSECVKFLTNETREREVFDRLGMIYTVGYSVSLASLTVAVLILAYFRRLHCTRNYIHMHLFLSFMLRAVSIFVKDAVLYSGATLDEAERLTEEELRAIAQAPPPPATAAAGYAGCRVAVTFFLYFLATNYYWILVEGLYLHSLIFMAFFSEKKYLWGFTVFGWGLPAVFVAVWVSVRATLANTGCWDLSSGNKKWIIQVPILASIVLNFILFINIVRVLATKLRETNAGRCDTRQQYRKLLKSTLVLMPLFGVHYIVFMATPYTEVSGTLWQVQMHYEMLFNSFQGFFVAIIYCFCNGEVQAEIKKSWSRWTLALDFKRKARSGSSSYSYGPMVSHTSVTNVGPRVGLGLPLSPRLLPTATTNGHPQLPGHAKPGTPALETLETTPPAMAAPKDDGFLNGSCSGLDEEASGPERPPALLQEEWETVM
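HEK-293-derived GP2 cells expressing PTHR1 and a GloSensor cAMP reporter, 3,000/well, plated overnight, given luciferin plus IBMX (each 0.5 mM as added) for 1 h at 37 °C, then compound for 1 h at 37 °C. Luminescence was read after 15 min at room temperature.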
GLP1R ag = qHTS of GLP-1 Receptor Agonists; Glucagon-like peptide 1 receptor (Homo sapiens), P43220; actives 0.007% (n = 380,000); HEK293 GLP-1R CRE-luciferase, luminescence, 4-6 h; cells express a hypersensitive GLP-1R form; Potency, µM (doses to about 45.6 µM), without a hit: at the highest dose activation, usual class: activators; further: % of control where 0% means no effect
HEK293 tox = qHTS of GLP-1 Receptor Inverse Agonists: Cytotox Screen; AID 624418, 2012; HEK293 cAMP-luciferase reporter cells, luminescence, 24 h; Potency, µM (highest dose often 38.3 µM), inactives show at the highest dose activity change, negative = inhibition, actives largely listed as inhibitors; actives 0.13% (n = 410,000);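 further: loss of luciferase light is scored as toxicity; on the % scale 0 is the no-effect control and ±100 the full control effect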
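Compound-treated cells are incubated 24 hr at 37 deg C under 5% CO2 after a 12 hour attachment period, then luciferase detection reagent is added and luminescence is measured following 12 min at room temperature; lowered signal indicates toxicity.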
RGS4 inh = Inhibitors of Regulator of G Protein Signaling (RGS) 4: qHTS; actives 0.039% (n = 390,000); Transcreener GDP fluorescence polarization, RGS4-accelerated GTP hydrolysis; AID 504845, 2011; Potency, µM (doses to about 114 µM), inactives show top-dose activity change, negative = inhibition, actives largely listed as inhibitors; Regulator of G-protein signaling 4 (Homo sapiens), P49798; further: on the % scale 0 is the no-effect control and ±100 the full control effect; nearly all actives have a fitted effect of over 75% in size
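MLSMR compounds (23 nl, pin-transferred) preincubated 10 min at room temperature with a 500nM (2x) first reagent, then RGS4 at 900nM (2x) plus Transcreener GDP mix added; fluorescence polarization (620/688 nm) read before and after 90 min at 30 °C.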
An asterisk follows results filed as active; i = inactive; u = inconclusive; x = no result given; [ ] = remark or other dose. This is a sample that favours compounds with a hit; in the whole collection about 1.8% have one here. The call rests on the fitted dose curve; in most records, active means well fitted curve in the direction sought with a large enough effect; inconclusive means small, poorly fitted or top-dose-only effect, or another doubt; inactive means no such curve, though single readings can be large; an effect the other way counts as inactive or inconclusive. Potency means the concentration at half of the fitted maximal effect.

SMILES	GLP-1R inv ag	KAT2A inh	PTHR1 agonist	GLP1R ag	HEK293 tox	RGS4 inh
COC(=O)C1=CO[C@@H](C)[C@@H]2CN3CCc4c([nH]c5ccccc45)[C@@H]3C[C@H]12	x	34%	x	x	x	x
CCOc1ccc(-n2c(SCC(=O)N3CCC(C)CC3)nc3c([nH]c4ccccc43)c2=O)cc1	1%	-3%	i	7%	-18%	14%
COc1ccc(N(CC(O)Cn2c3ccccc3c3ccccc32)S(=O)(=O)c2ccccc2)cc1 (stereo not given)	11µM*	-7%	i	-9%	10%	-17%
COc1ccc(/C=N/NC(=O)c2cccnc2)cc1CN1CCCc2ccccc21	10µM*	-5%	i	8%	7%	1%
CCn1c(=N)n(CC(O)COc2ccccc2)c2ccccc21 (stereo not given)	u	1%	i	-6%	-20%	-102%
O=C(CSc1ccccc1C(=O)O)c1ccc(Cl)cc1	-2%	-9%	-22%	0%	36%	-10%
CCCCCCCC/C=C\CCCCCCCCCCCC(=O)O	x	8.9µM*	x	x	x	x
CCC(C(=O)OCC(=O)N1C(C)CCCC1C)c1ccccc1 (stereo not given)	8.9µM*	7%	i	12%	3%	-26%[56.9 µM]
CC1(C)OC(=O)C2(Cc3ccccc3N3CCCC32)C(=O)O1 (stereo not given)	x	x	x	x	x	-13%
CCc1c(C)sc2c1CCN(C(=O)Nc1cc(OC)c(OC)c(OC)c1)C2c1ccccc1 (stereo not given)	10µM*	-5%	i	x	-5%	6%
O=[N+]([O-])/C=C\c1ccc(N2CCOCC2)cc1	11µM*	x	-44%	-7%	u	-39%[56.9 µM]
CC(C)NC(=S)NC(=O)c1ccc(-c2ccccc2)cc1	10µM*	-15%	-52%	-4%	u	-39%
COc1cc(Br)ccc1C1CC(=O)C(C)C(c2ccc(Br)cc2OC)N1 (stereo not given)	10µM*	-4%	i	11%	3%	-4%
CC(C)(C)C(c1nc2ccccc2[nH]1)n1c(-c2ccco2)nc2ccccc21 (stereo not given)	26%	x	1%	x	-2%	x
CCc1ccc(OC(C)C(=O)N2CCC(c3nc4ccccc4s3)CC2)cc1 (stereo not given)	u	-8%	-20%	x	0%	40%
CCCN1C(=O)/C(=C/c2c(N3CCNC(=O)C3CC(=O)OC)nc3c(C)cccn3c2=O)SC1=S (stereo not given)	x	-3%	x	x	x	x
COCCNC(=S)N/N=C(\C)c1ccc(Cl)c(Cl)c1Cl	u	-1%	i	21%	3.5µM*	-18%
CCn1c(SCC(=O)Nc2sccc2C(N)=O)nnc1C1CC1	8%	-3%	u	3%	2%	-16%
O=C1C=C(c2ccc(OC(F)(F)F)cc2)C[C@@H](c2ccc(Cl)cc2)C1	10µM*	-14%	-21%	6%	u	15%
